TDP1 cell CPT = qHTS for Inhibitors of human tyrosyl-DNA phosphodiesterase 1 (TDP1): qHTS in cells in presence of CPT; chicken DT40 Tdp1-/-;hTDP1 cells + 20 nM CPT, ATP luminescence, 48 h; Potency, µM (top dose mostly 46.2 µM), without a hit: top-dose activity change, negative = growth inhibition, usual class: inhibitors; 12% of 420,000 active; AID 686979, 2013; further: potency means the concentration at half of the fitted maximal effect; on the % scale 0 is the no-effect control and ±100 the full control effect; nearly all actives have a fitted effect of over 55% in size
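Cell growth measured by CellTiter-Glo luminescence after a minimum 48 h, 37 C compound exposure with 20 nM CPT in Tdp1-knockout DT40 cells stably expressing hTDP1, seeded 400/well; qHTS titration format.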
Chronic BCR inh = qHTS Assay to Find Inhibitors of Chronic Active B-Cell Receptor Signaling | ABC-DLBCL IkBa-CBG/CBR reporter, luminescence ratio, 4 h | Potency, µM (series often up to 46.1 µM), for the others: at the highest dose activity change, negative = inhibition, hits mostly inhibitors | 0.05% of 340,000 active; active means well fitted inhibition curve with a large enough effect in the signal ratio, with a control signal flat, not every such curve was filed as active; inconclusive means small, poorly fitted or top-dose-only effect, or effect the other way, or a change in a side signal; the % refers to the signal ratio;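 further: potency means the concentration at half of the fitted maximal effect; plate controls were basal doxycycline-induced cells for no effect and cells given 10 µM MG132 for full effect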
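Cell line TMD8 (human ABC DLBCL), stably expressing tet-inducible CBG68-IkBa fusion and CBR; IMDM/0.5% FBS; cpd up to 46 uM; dox induction, 4 h, 37C/5% CO2; dual luminescence; green/red ratio; MG132 control.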
SW480 rerep = A quantitative high throughput screen for small molecules that induce DNA re-replication in SW480 colon adenocarcinoma cells; Potency, µM (top dose mostly 46.1 µM), for the others: at the highest dose re-replication activation, usual class: activators; 1.8% of 340,000 active; SW480 DNA re-replication, Hoechst DNA content imaging, 48 h; further: potency means the concentration at half of the fitted maximal effect; % of control where 0% means no effect; nearly all actives have a fitted effect of over 55% in size
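Treated cells incubate 48 hr (37 C, 5% CO2), are stained 40 min with Hoechst, and nuclear fluorescence is enumerated; a rise in nuclei with high DNA signal marks re-replication.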
MCF10A rereplic = A quantitative high throughput screen for small molecules that induce DNA re-replication in MCF 10a normal breast cells. Potency, µM (series often up to 46.1 µM), without a hit: at the highest dose activity, positive = re-replication, usual class: activators. 2.9% of 350,000 active. MCF 10A DNA re-replication, Hoechst nuclear intensity, 48 h. AID 624296, 2012; further: potency means the concentration at half of the fitted maximal effect; % of control where 0% means no effect; nearly all actives have a fitted effect of over 50% in size
TDP1 cell noCPT = qHTS for Inhibitors of human tyrosyl-DNA phosphodiesterase 1 (TDP1): qHTS in cells in absence of CPT; 15% of 420,000 active; Potency, µM (series often up to 46.2 µM), for inactives: at the top dose activity change, negative = growth inhibition, hits mostly inhibitors; DT40 Tdp1-/- hTDP1 cells, no CPT, ATP luminescence, 48 h; AID 686978, 2013; further: potency means the concentration at half of the fitted maximal effect; on the % scale 0 is the no-effect control and ±100 the full control effect; nearly all actives have a fitted effect of over 55% in size
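Cells were dispensed at 400 per well, compounds added by pin tool, plates incubated ≥48 hr at 37 °C, then CellTiter-Glo added for 30 min at room temperature before luminescence reading. Line: DT40 Tdp1-/- complemented with hTDP1; camptothecin omitted.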
IL1B secr inh = qHTS for Inhibitors of Inflammasome Signaling: IL-1-beta AlphaLISA Primary Screen. THP-1 LPS/ATP IL-1B secretion, AlphaLISA, 16 h; active compounds read low. activity change, % at 57.5 µM. 4.7% of 360,000 active; in the data active means activity change below about -50%; inconclusive means mostly about -30% to -49%; further: on the % scale 0 is the no-effect control and ±100 the full control effect
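THP-1 cells pretreated 1 hr with compounds (up to 57.5 uM final), then stimulated with LPS (250 ng/mL final) plus ATP (1.25 mM final); secreted IL-1B measured by AlphaLISA after 16 hr, decreased signal indicating inhibition.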
* = called active by the depositor; ? = inconclusive; / = no result shown; [ ] = dose if it differs, or a comment. The list is not random: actives were taken first. Their share in the collection is about 19%. Unless noted, the call rests on the fitted dose curve; in most records, active means well fitted curve in the direction sought with a large enough effect; inconclusive means small, poorly fitted or top-dose-only effect, or another doubt; inactive means no such curve, though single readings can be large; an effect the other way counts as inactive or inconclusive.

SMILES	TDP1 cell CPT	Chronic BCR inh	SW480 rerep	MCF10A rereplic	TDP1 cell noCPT	IL1B secr inh
CC1CCCC(C)N1C(=O)COC(=O)c1ccc2ccccc2n1 (centres undefined)	-17%	7%	1%	2%	-11%	2
CC(C)c1ccc2[nH]c(O)c(N=NC(=O)c3cccc(S(=O)(=O)Nc4ccccc4Cl)c3)c2c1	-4%	-1%	-3%	15µM*	3%	31
O=C(NCc1cccc(Cl)c1)c1ccc(S(=O)(=O)N2CCCCC2)cc1	-13%	/	/	/	?	-3
COc1ccc(OC)c(NC(=O)CSc2nccn2-c2cc(C)cc(C)c2)c1	15µM*	/	/	/	16µM*	/
Cn1c(=O)c2sccc2n(Cc2cccc(Br)c2)c1=O	12µM*	9%	3%	19%	?	8
O=P(O)(O)OC(Cn1cncn1)(Cn1cncn1)c1ccc(F)cc1F	16%	/	/	/	5%	/
O=c1cc(CSc2ccccc2)[nH]c(=S)[nH]1	-2%	-11%	0%	15%	-21%	17
COC(=O)c1ccc2c(=O)n(CCCCCC(=O)NCCNC(C)=O)c(=O)[nH]c2c1	?	10%	0%	-3%	-4%	-2
S=C(Nc1ccccc1)Nc1ccc(Br)cn1	6.5µM*	?	14%	11%	3.7µM*	0
O=C(O)C(Cc1c[nH]c2ccccc12)N1C(=O)C2C3c4ccccc4C(c4ccccc43)[C@@H]2C1=O (some centres undefined)	-3%	-1%	5%	0%	5%	9
COc1ccc(N2CCN(C(=O)c3cc4c(-c5ccccc5F)nn(C)c4s3)CC2)cc1	?	/	/	/	9.2µM*	/
O=C(CSc1nc2nn(-c3ccccc3)c(=O)c-2c2n1CCCCC2)Nc1ccc(F)c(F)c1	?	2%	4%	2%	?	-28
CCCCCCc1cc2cc(S(=O)(=O)c3ccc(C)cc3)c(=O)oc2cc1O	?	1%	18µM*	?	?	50
CC(=O)N(C(C)=O)C1=C(C#N)C2(CCCCC2)Cc2ccccc21	-22%	?	-5%	?	-11%	-74*
COc1ccc(-c2nnc(C3CCN(S(=O)(=O)c4ccccc4)CC3)o2)cc1	?	-11%	-3%	18%	?	-7
Cc1ccc(CNC(=O)c2ccc3c(c2)N(Cc2cccc(Cl)c2)C(=O)CS3)cc1	?	/	/	/	21µM*	/
Cc1noc(-c2ccc(-c3noc(-c4ccc([N+](=O)[O-])c(C)c4)n3)cc2)n1	-5%	/	/	/	-2%	/
Cc1ccc(S(=O)(=O)Nc2ccccc2C(=O)N2CCCCC2)cc1	-18%	1%	1%	-14%	2%	14
CC1=C(C(=O)N(C)C)CC(CC(=O)NC(c2ccccc2)c2ccccc2)C(=O)N1CCC1=CCCCC1 (centres undefined)	?	/	/	/	21µM*	-16
CC1=CC(C)(C)Nc2ccc(OC(=O)CN3C(=O)c4cccc5cccc(c45)C3=O)cc21	2.9µM*	?	?	15µM*	2.6µM*	-107*
Cc1cccc(NS(=O)(=O)c2ccc3c(c2)C(C)(C)C(=O)N3C)c1	?	-16%	/	/	-29%	/
COC(=O)c1ccc(NC(=O)CSc2nccn2CCc2ccccc2)cc1	?	?	-5%[9.22 µM]	-9%	18µM*	3
COC(=O)c1ccc(NC(=O)CC2C(=O)N(c3ccc(Cl)cc3)C(=O)N2Cc2ccco2)cc1 (centres undefined)	16µM*	/	/	/	18µM*	/
CCC1CCc2nc3sc(C(=O)Nc4ccc(F)c(F)c4)c(N)c3cc2C1 (centres undefined)	-19%	/	/	/	-20%	/
C=CCn1c(=O)c2ccccc2n2c(SC(C)C(N)=O)nnc12 (centres undefined)	24%	0%	9%	?	1%	15
SMILES	TDP1 cell CPT	Chronic BCR inh	SW480 rerep	MCF10A rereplic	TDP1 cell noCPT	IL1B secr inh
Cc1ccc(CCNC(=O)c2cnc3c(C)cccn3c2=O)cc1	?	-23%	/	/	?	/
Cc1cc(C(=O)Nn2c(-c3ccc(Br)cc3)nc3ccccc3c2=O)ccc1[N+](=O)[O-]	29µM*	11%	?	?	?	25
COc1ccc(CCNC(=O)c2cnn(-c3nccc(-c4ccco4)n3)c2C)cc1	18%[9.04 µM]	/	/	/	-21%	/
CCc1c(C)nc(N2CCN(c3ccc(OC)cc3)CC2)[nH]c1=O	?	8%	2%	3%	21µM*	-4
CCc1ccc(NC(=O)CSc2ccnc(=O)[nH]2)cc1	5%	-14%	/	/	-19%	/
Cc1ccc(C(=O)C(C(=O)/C=C/c2ccccc2)=C2SCCCS2)cc1	5.8µM*	?	?	21µM*	4.6µM*	-111*
CCN(CC)CCNC(=O)C(=O)Nc1c2c(nn1-c1ccc(F)cc1)CSC2	-25%	1%	/	/	-24%	/
CCCc1cc(C(=O)N2CCCC(Cc3cccc(Cl)c3)(C(=O)OCC)C2)n(C)n1 (centres undefined)	18µM*	9%	0%	9%	13µM*	-26
O=C(Nc1cccc(Br)c1)c1cccc(OC(=S)N2CCOCC2)c1	?	?	4%	?	?	-67*
CCC(C)C(NC(=O)c1ccccc1NC(=O)c1ccc(OC)cc1)C(=O)NCCCn1ccnc1 (centres undefined)	6%	11%	-3%	16%	0%	0
CC(C)(C)C(=O)Cn1c(=O)n(CCCCCC(=O)NCc2ccccc2Cl)c(=O)c2sccc21	?	/	/	/	21µM*	/
O=C(O)C1CCCCC1C(=O)NCCc1cccc(Cl)c1 (centres undefined)	-16%	0%	1%	25%	-5%	-25

Source: PubChem (National Center for Advancing Translational Sciences (NCATS))
